Screening results (PubChem)
In the library only some 0.37% were active in any assay of this set; here they are far more common.
Rab2 wt GTP: changes GTP binding to wildtype dog Rab2A, up or down. P61105. GST-Rab2 wt beads, Bodipy-GTP binding, flow cytometry. GTP binding activity, % at 10 µM. actives 0.19% (n = 190,000). AID 760;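 active means GTP binding activity at least 20 points away from 100%, either lowered or raised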;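 further: 0% = beads with excess unlabeled GTP and 100% = no-compound control corrected for plate trend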
Rac1 act GTP bind: alters GTP binding to activated mutant human Rac1; P63000; GST-Rac1 activated beads, fluorescent GTP binding, flow cytometry; actives lie on both sides; 100% means binding = to untreated wells; percent activity (GTP binding), % at 10 µM; actives 0.11% (n = 190,000); AID 764;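 active means GTP binding at least 20 percentage points away from the 100% baseline, in either direction, so actives lie on both sides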
Rab7 wt GTP bind: dog Rab7 wildtype GTP binding, inhibitors and activators | GST-Rab7 beads, fluorescent GTP binding, flow cytometry; actives lie on both sides; untreated = 100%, excess cold GTP = 0% | GTP binding activity (percent of control), % at 10 µM | actives 0.055% (n = 190,000);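 active means fluorescent GTP binding to Rab7 beads changed by at least 20 points from the 100% baseline, either direction, mostly lower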;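 further: median green fluorescence of bound Bodipy-FL-GTP per Rab7 bead population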
Cdc42 wt: human Cdc42 wildtype GTP binding change, either direction. P60953. GST-Cdc42 beads, Bodipy-GTP binding, flow cytometry; actives lie on both sides. percent activity (GTP binding), % at 10 µM. actives 0.2% (n = 190,000);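 active means percent activity GTP binding at least 20 points away from the 100% baseline, either down as inhibitor or up as activator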;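 further: median bead fluorescence of bound Bodipy-FL-GTP at 100 nM; 0% = excess unlabeled GTP control and 100% = no compound control; below 100% means less GTP binding so inhibitor and above means activator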
Target sequence (P60953 whole entry, looked up): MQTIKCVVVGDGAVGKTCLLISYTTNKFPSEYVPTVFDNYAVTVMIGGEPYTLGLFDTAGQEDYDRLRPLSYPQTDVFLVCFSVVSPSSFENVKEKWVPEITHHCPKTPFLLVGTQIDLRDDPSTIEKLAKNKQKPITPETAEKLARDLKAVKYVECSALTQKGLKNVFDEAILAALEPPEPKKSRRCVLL
HRas wt GTP bind: changes GTP binding to wildtype human HRas; P01112; GST-Ras wt beads, Bodipy-FL-GTP binding, flow cytometry; actives lie on both sides; GTP binding activity, % at 10 µM; actives 0.14% (n = 190,000);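 active means GTP binding activity at least 20% away from the 100% baseline, either lowered as inhibitor or raised as activator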;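 further: 0% = unlabeled GTP competition control and 100% = no-compound control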
Target sequence (P01112 whole entry, looked up): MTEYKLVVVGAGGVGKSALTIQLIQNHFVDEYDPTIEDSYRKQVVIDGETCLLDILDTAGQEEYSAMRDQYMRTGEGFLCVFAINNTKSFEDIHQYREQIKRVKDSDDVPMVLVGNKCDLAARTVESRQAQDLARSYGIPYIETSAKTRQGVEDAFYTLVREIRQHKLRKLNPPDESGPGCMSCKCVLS
Rac1 wt GTP bind: modulators of human Rac1 wildtype GTP binding. P63000. GST-Rac1 beads, fluorescent GTP binding, flow cytometry; actives lie on both sides; 0 = cold GTP competed, 100 = untreated. GTP binding activity (% of control), % at 10 µM. actives 0.27% (n = 190,000);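 active means GTP binding activity at least 20 points away from the 100% control level, either lower or higher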
* marks the source's active call; other numbers are inactive results; [ ] = another dose, or the depositor's remark.

SMILES | Rab2 wt GTP | Rac1 act GTP bind | Rab7 wt GTP bind | Cdc42 wt | HRas wt GTP bind | Rac1 wt GTP bind
COc1ccc(/C=C2\CCCC3C2=NN(C(=O)c2scnc2C)C3c2ccc(OC)c(OC)c2)cc1OC (configuration not stated) | 66* | 85 | 88 | 66* | 67* | 81
CCOC(=O)c1c(NC(=O)C(=O)N/N=C/c2ccc(OCC)cc2)sc2c1CCCCC2 | 99 | 99 | 97 | 97 | 102 | 104
O=C(NCc1cccs1)c1cnc2ccccn2c1=O | 98 | 96 | 100 | 101 | 99 | 103
CN(C)C(=O)c1cc(C(=O)c2ccccc2Cl)c[nH]1 | 98 | 91 | 100 | 92 | 94 | 97
O=C(COc1cc(Cl)ccc1Cl)Nc1nnc(CC(=O)N2CCOCC2)s1 | 72* | 86 | 86 | 71* | 70* | 87
Nc1ccc2c(c1)C(=O)C(=O)c1ccccc1-2 | 84 | 84 | 92 | 70* | 85 | 88
COc1ccc(CCNC(=O)CCCCCNc2nc(=S)[nH]c3ccccc23)cc1OC | 92 | 95 | 101 | 97 | 94 | 94
COC(=O)CC1C(=O)NCCN1Cc1cn(-c2ccc(C)cc2)nc1-c1cccc(C)c1 (configuration not stated) | 92 | 92 | 93 | 92 | 94 | 95
Cc1nc2sccn2c1-c1nc(-c2cc3ccccc3o2)cs1 | 77* | 91 | 87 | 83 | 81 | 79*
COc1ccccc1C(=O)Nc1nc(-c2ccc3c(c2)OCCO3)cs1 | 81 | 78* | 94 | 78* | 87 | 78*
Cn1c(NCc2ccccc2)nc2c1c(=O)n(Cc1ccc(Br)cc1)c(=O)n2C | 103 | 98 | 102 | 98 | 100 | 100
Cc1ccc(-n2[nH]c(C)c(C=Nc3ccc(Br)cn3)c2=O)cc1 | 97 | 95 | 105 | 100 | 98 | 101
O=C(Nc1nc(-c2ccc(S(=O)(=O)N3CCCC3)cc2)cs1)c1cccs1 | 70* | 84 | 90 | 71* | 71* | 87
CCCn1c(SCC(=O)Nc2ccccc2N2CCCCC2)nc2c1c(=O)n(C)c(=O)n2C | 98 | 100 | 98 | 101 | 99 | 101
CN1C(=O)N(C)c2ccc(C=O)c3cccc1c23 | 82 | 86 | 89 | 84 | 86 | 77*
CC/C(O)=C(/C#N)c1nnc2n1CCCCC2 | 102 | 100 | 102 | 103 | 101 | 104
CCOc1ccc2nc(SCC(=O)N3c4ccccc4Sc4ccccc43)c(C#N)cc2c1 | 100 | 100 | 102 | 100 | 102 | 105
COc1ccc2cc(C)c3nnc(SCc4cccnc4)n3c2c1 | 83 | 90 | 95 | 79* | 82 | 86
O=C(Nc1ccc(S(=O)(=O)N2CCCC2)cc1)c1cccs1 | 97 | 94 | 103 | 96 | 101 | 98
CC(C)Cc1csc(NC(=O)c2ccccc2Cl)c1C(=O)O | 80 | 82 | 85 | 78* | 81 | 79*
Cc1cc(-c2n[nH]c(=S)n2/N=C/C(Cl)=C/c2ccccc2)n[nH]1 | 85 | 85 | 77* | 92 | 77* | 85
Cc1cc(C)c(C)c(C(=O)c2ccccc2C(=O)O)c1C | 123*[activator] | 129*[activator] | 119 | 132*[activator] | 120*[activator] | 150*[activator]
CCOC(=O)C(C(=O)OCC)c1cc(Br)c2noc3c2c1C(=O)c1ccccc1-3 | 99 | 89 | 102 | 103 | 96 | 94
COc1ccc(C(=O)CSc2ccc3nnc(-c4cccnc4)n3n2)cc1 | 95 | 96 | 101 | 92 | 98 | 88
N#Cc1c2c(c(-c3ccccc3Cl)[nH]c1=S)CCCC2 | 86 | 80 | 91 | 79* | 85 | 80
COc1ccc(CCNC(=O)CCNS(=O)(=O)c2cccc(Cl)c2)cc1OC | 94 | 95 | 96 | 95 | 95 | 97
